39 compounds from PubChem BioAssay (NCATS) can be followed below.

Results filed as inconclusive are left out. Values without a mark were called inactive. Activity calls are given as the source filed them. The call rests on the fitted dose curve; in most records, active means well fitted inhibition curve with a large enough effect; inconclusive means small, poorly fitted or top-dose-only effect; inactive means flat fitted curve, though single readings scatter.
On the % scale 0 is the no-effect control and ±100 the full control effect.

Sequence of Calcium and integrin-binding protein 1 (Homo sapiens) (Q99828 whole entry, looked up): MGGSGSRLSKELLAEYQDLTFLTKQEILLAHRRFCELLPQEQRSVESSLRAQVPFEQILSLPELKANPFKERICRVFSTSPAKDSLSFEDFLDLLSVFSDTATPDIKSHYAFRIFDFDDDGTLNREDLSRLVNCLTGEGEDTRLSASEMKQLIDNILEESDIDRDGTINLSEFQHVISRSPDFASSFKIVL

The experiment has as its target Calcium and integrin-binding protein 1 (Homo sapiens) (UniProt Q99828). The experiment is described as follows: Primary qHTS for Identification of Calcium Integrin Binding Protein 1 (CIB1) Competitor (AID 1508620). Further: top concentration of the series differs between compounds. As to conditions: CIB1-GST / FITC-alphaIIb peptide fluorescence polarization; series mostly up to 114 µM; activity change, negative = inhibition: at the top concentration. In short, it runs like this:
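Fluorescence polarization competition: GST-tagged CIB1 (1 uM final) preincubated with compound 15 min at room temperature, then FITC-labelled alphaIIb peptide (100 nM final) added. After 15 min at room temperature, polarization read at Ex 480/Em 540.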
On the technique in general: qHTS replaces the single test concentration by a dilution series.
As to `O=c1c2ccc(F)cc2nc2sc(Nc3ccc4c(c3)CCC4)nn12`, the “activity change, negative = inhibition” value was 7.1%.
`O=[S+]([O-])(Nc1ccc(C2CCNCC2)cc1)c1ccc(NCc2ccc(Cl)cc2O)cc1`: the “activity change, negative = inhibition” value is -21.2%.
Take `Cc1cc2c(s1)c1cnn(Cc3c(F)ccc(Cl)c3F)c(=O)c1n2C`: the “activity change, negative = inhibition” value was -0.826%.
Regarding `O=C1c2ccccc2C(=O)N1c1cncc2ccccc12`, the “activity change, negative = inhibition” value is 5.67%.
For `Cc1cc2c(s1)c1cnn(Cc3ccc(C)c(F)c3)c(=O)c1n2C`, the “activity change, negative = inhibition” value is 8.21%.
For the compound `Cc1ccc(OCCn2c(CCNC(=O)C(C)(C)C)nc3ccccc32)cc1`, the “activity change, negative = inhibition” value is 5.75%.
`CCOC(=O)c1ccoc1-c1ccc2ncnc(N(C)Cc3sccc3C)c2c1`: the “activity change, negative = inhibition” value is 2.54%.
`O=C(Nc1ccc(-c2cn[nH]c2)cc1)Nc1nnc(-c2ccncc2)s1`: the “activity change, negative = inhibition” value is -3.7%.
`C=CCNc1nnc(-c2cccc3ccccc23)o1`: the “activity change, negative = inhibition” value is 0.526%.
In the case of `O=c1c2ccccc2nc(-c2ccccc2O)n1Cc1ccccc1`, the “activity change, negative = inhibition” value was 3.98%.
`O=S(=O)(c1ccc(C(F)(F)F)cc1)N1CCN(S(=O)(=O)c2ccc3c(c2)OCCO3)CC1`: the “activity change, negative = inhibition” value is 5.1%.
Take `CCOC(=O)C1CCN(C(=O)C(C)(C)NC(=O)Nc2ccc3ccccc3c2)CC1`: the “activity change, negative = inhibition” value was -18.8%.
Take `O=C(O)C1C2C(=O)N(c3ccccc3)C[C@@]23C=C[C@@H]1O3` (some centres undefined): the “activity change, negative = inhibition” value was 5.6%.
`COc1ccc(-c2nc3ccc(Cl)cc3c(=O)n2Cc2ccccc2)cc1COc1ccc(NC(C)=O)cc1`: the “activity change, negative = inhibition” value is 3.89%.
Turning to `COc1ccnc(NC(=S)N2CCN(c3ccc4ccccc4n3)CC2)c1`, the “activity change, negative = inhibition” value is -10.9%.
On to `Fc1cnc(-c2ccccc2C(F)F)nc1NCc1ccc(-n2ccnn2)cc1`, for which the “activity change, negative = inhibition” value was 3.93%.
For `Cc1csc(CNc2ncnc3ccc(-c4ccc5c(c4)OCO5)cc23)c1`, the “activity change, negative = inhibition” value was 5.38%.
Take `COc1cccc(CNc2ccc(S(=O)(=O)Nc3cc(C)on3)cc2)c1O`: the “activity change, negative = inhibition” value is -4.73%.
As to `Cc1ccc(-c2nnc(N3CCC(C(N)=O)CC3)s2)cc1`, the “activity change, negative = inhibition” value was 4.74%.
For `COc1cccc(-c2nnc3n2N=C(c2c(OC)cccc2OC)CS3)c1OC`, the “activity change, negative = inhibition” value is 2.96%.
Turning to `Fc1cc(Nc2nc(-c3ccncc3)nc3ccccc23)ccc1-n1cncn1`, the Potency result is “inactive”.
On to `Cc1cc2c(s1)c1cnn(Cc3cccc(C(F)(F)F)c3F)c(=O)c1n2C`, for which the “activity change, negative = inhibition” value was -1.74%.
For `FC(F)(F)c1ccccc1-c1nc(NCc2ccc(C3CCCCC3)cc2)c2ccccc2n1`, the “activity change, negative = inhibition” value is 5.01%.
The same measure, in the same setting: with `CCOc1ccc(CCNC(=O)c2cc3ccccc3n2Cc2ccc(Cl)c(F)c2)cc1OCC` the figure was -0.838%; with `CCOC(=O)C1CCN(C(=O)C(C)(C)NC(=O)Nc2ccc3sccc3c2)CC1`, -9.54%.
For the compound `O=[N+]([O-])c1ccccc1S(=O)(=O)N1CCN(S(=O)(=O)c2ccc3c(c2)OCCO3)CC1`, the “activity change, negative = inhibition” value is 0.26%.
Same read-out and setting: with `COc1ccc(C2Nc3ccccc3C(=O)N2C2CCCC2)cc1COc1ccc(NC(C)=O)cc1` (centres undefined) the figure was 6.31%.
As to `CC(=O)Nc1sc2c(c1-c1ccc(C(N)=O)cc1)CCNC2`, the “activity change, negative = inhibition” value was -3.23%.
Regarding `O=C(Cc1ccccc1)Nc1nnc(-c2ccncc2)s1`, the “activity change, negative = inhibition” value was 2.43%.
In the case of `c1cncc(-c2ccc3ncnc(NCc4ccc5c(c4)OCO5)c3c2)c1`, the “activity change, negative = inhibition” value was -9.15%.
For the compound `Cc1cccc(-c2ccc3ncnc(NCc4cccnc4)c3c2)c1`, the “activity change, negative = inhibition” value is 5.01%.
For the compound `O=[N+]([O-])c1ccccc1NCc1ccc(O)c2ncccc12`, the “activity change, negative = inhibition” value was 5.31%.
On the same count and under the same terms, with `Brc1cnc2nc(SCc3ccncc3)[nH]c2c1` the figure was 15.8%; with `CN1C(=O)NC(c2ccccc2Cl)C2=C1CCCC2=O` (centres undefined), -1.9%; with `Cn1c2ccsc2c2cnn(Cc3ccc(F)cc3)c(=O)c21`, 0.241%.
For the compound `CNc1nnc(-c2cccc3ccccc23)s1`, the “activity change, negative = inhibition” value is -3.78%.
Regarding `O=C(O)c1ccc(O)c2ncc(N3CCCN(CCCc4ccncc4)CC3)cc12`, the “activity change, negative = inhibition” value was -7.37%.
On the same count and under the same terms, with `Cc1ccc(-c2ccc(=O)n(CC(=O)NCCc3ccc(O)cc3)n2)cc1` the figure was 0.617%; with `CC(=O)N1c2ccc(S(=O)(=O)Nc3ccc(C)c(C)c3)cc2CC1C` (centres undefined), 0.285%.
